Sampled rows, rich in hits. Any-hit rate of the full collection: about 19%.
TDP1 cell noCPT: qHTS for Inhibitors of human tyrosyl-DNA phosphodiesterase 1 (TDP1): qHTS in cells in absence of CPT | DT40 Tdp1-/- hTDP1 cells, no CPT, ATP luminescence, 48 h | Potency, µM (top dose mostly 46.2 µM), hits mostly inhibitors | hit rate 15% among 420,000 | AID 686978, 2013; note: nearly all actives have a fitted effect of over 55% in size
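Stably hTDP1-transfected Tdp1-null chicken DT40 cells were treated with library compounds minus camptothecin and grown for at least 48 hr at 37 °C, after which cellular ATP was quantified by luminescence.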
KB-3-1 cytotox: KB-3-1 parental cell cytotoxicity | KB-3-1 viability, CellTiter-Glo ATP luminescence, 72 h | Potency, µM (series often up to 46.1 µM), usual class: cytotoxic | hit rate 1.4% among 400,000; note: nearly all actives have a fitted effect of over 60% in size
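Screening of KB-3-1 cells (DMEM, 10% FBS, phenol-red free) ran from lowest to highest compound concentration; after 72 h at 37 °C viability was read luminescently and curves fitted.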
KB-V1 cytotox: KB-V1 MDR subline cytotoxicity. KB-V1 MDR cells viability, CellTiter-Glo, 72 h. Potency, µM (highest dose often 46.1 µM), actives largely listed as cytotoxic. hit rate 3.4% among 400,000; note: nearly all actives have a fitted effect of over 60% in size
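Cytotoxicity toward P-gp-expressing KB-V1 cells was determined as loss of CellTiter-Glo luminescence after 72 h at 37 degrees C. Compounds were tested in quantitative HTS format across a concentration range, with curves fitted to normalized data.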
HT1080 IDH1KD tx: HT-1080 IDH1 knockdown cell toxicity (counter line). HT-1080 IDH1 knockdown viability, ATP luminescence, 48 h. hit rate 2% among 360,000. Potency, µM (titrated, usually from 46.1 µM), actives largely listed as cytotoxic
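In this qHTS, HT-1080 cells depleted of IDH1 are exposed for 48 h at 37 °C to compound titrations. Toxicity is scored from CellTiter-Glo luminescence, with DMSO as full viability and medium alone as none.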
HT1080NT lethal: kills 2HG-producing HT-1080-NT fibrosarcoma cells; HT-1080-NT fibrosarcoma viability, CellTiter-Glo ATP luminescence, 48 h; Potency, µM (series often up to 46.1 µM), most hits filed as cytotoxic; hit rate 1.6% among 360,000; AID 686970;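 note: NT is the 2HG producing partner of a matched IDH1 knockdown line; nearly all actives have a fitted effect of over 55% in size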
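Viability of the 2HG-overproducing fibrosarcoma line after 48 hours of compound exposure at 37 degrees C was determined by luminescence with CellTiter-Glo, and concentration-effect curves were then fitted and categorized.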
TDP1 cell CPT: DT40-hTDP1 cell growth loss with CPT; chicken DT40 Tdp1-/-;hTDP1 cells + 20 nM CPT, ATP luminescence, 48 h; Potency, µM (titrated, usually from 46.2 µM), actives largely listed as inhibitors; hit rate 12% among 420,000; AID 686979; note: nearly all actives have a fitted effect of over 55% in size
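Chicken DT40 Tdp1-/- cells stably complemented with human TDP1 were seeded at 400 cells/well in medium containing 20 nM camptothecin, exposed to pin-transferred compounds, and grown at 37 °C for at least 48 hr. Viability was read as ATP luminescence.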
Hits are given with their value; - = inactive; ? = inconclusive; . = no result shown; [ ] = remark or other dose. Calls come from the whole dose curve; as a rule, active = well fitted curve in the direction sought with a large enough effect; inconclusive = small, poorly fitted or top-dose-only effect, or another doubt; inactive = no such curve, though single readings can be large; an effect the other way counts as inactive or inconclusive.

SMILES	TDP1 cell noCPT	KB-3-1 cytotox	KB-V1 cytotox	HT1080 IDH1KD tx	HT1080NT lethal	TDP1 cell CPT
CCc1ccc(NC(=O)CSc2nc3ccccc3nc2N2CCCCC2)cc1	10µM	-	?	-	-	?
O=C(c1ccc2c(c1)N(Cc1ccccc1F)C(=O)c1ccccc1S2(=O)=O)N1CCC(Cc2ccccc2)CC1	20.6µM	?	-	.	.	16.4µM
CCN1C(=O)CC(NC2CCN(C(=O)c3ccc(F)cc3)CC2)C1=O (configuration not stated)	-	-	-	-	-	-
CCN1C[C@@H]2[C@@H]3C(=O)N(C)C(=O)[C@@H]3[C@](CC)(C(=O)OC)N2C1=NCc1ccccc1	-	-	-	-	-	-
CC(=O)Nc1ccc(NC(=O)CSc2nc3c([nH]c4ccccc43)c(=O)n2-c2ccccc2F)cc1	?	?	-	?	-	?
O=C(O)/C(=C/c1ccc(Cl)c([N+](=O)[O-])c1)c1ccc(S(=O)(=O)N2CCCCC2)s1	-	-	-	-	-	-
CC1=C(CC(=O)c2ccccc2)C(=O)c2ccccc2C1=O	12µM	?	10µM	?	?	8.2µM
N#C/C(=C/c1ccc(Br)s1)C(=O)NCCc1c[nH]c2ccccc12	21µM	?	?	-	?	23µM
Cc1c(Cl)cccc1NC(=O)C(C)N(c1ccccc1)S(C)(=O)=O (configuration not stated)	?	-	-	.	.	-
O=C1CSc2ccc(S(=O)(=O)NCc3ccc(Cl)cc3)cc2N1	-	-	-	-	-	-
CC12CCC(C(=O)N/N=C/c3ccc(O)cc3O)(OC1=O)C2(C)C (configuration not stated)	10µM	?	?	?	-	10µM
O=C(O)C1=C(C2CCCCC2)C(=O)c2ccccc21	-	-	-	-	-	-
Cc1cc(OCc2cc(C(=O)NC3CCC3)no2)cc(C)c1Cl	?	-	-	-	-	?
CN1CCN(S(=O)(=O)c2ccc3ccccc3c2)CC1	-	-	-	-	-	-
CC1(C)Cc2nc3sc4c(NCCO)ncnc4c3cc2CS1	20.6µM	-	-	-	-	?
Cc1cc(C)cc(NC(=O)c2sc3nc[nH]c(=O)c3c2C)c1	-	-	-	.	.	-
COc1cc2c(cc1OC)C(C)N(CC(=O)Nc1ccc(C)c(S(=O)(=O)N3CCOCC3)c1)CC2 (configuration not stated)	16.4µM	-	-	?	16.4µM	?
Cc1c(Cl)cnc(NC(=O)COC(=O)c2ccncc2)c1Cl	-	-	?	-	-	-
CCn1c(SCc2ccccc2F)nc(=O)c2c(C(=O)OC)cc(C3CC3)nc21	?	-	-	.	.	16µM
COc1ccc2cc(S(=O)(=O)N3CCCC(C)C3)ccc2c1 (configuration not stated)	23µM	-	-	-	-	?
CN(Cc1ccccc1Cl)C(=O)CNC(=O)C12CC3CC(CC(C3)C1)C2	?	-	-	-	-[9.24 µM]	21µM
COc1ccc(-c2cn3nc(N4CCCC(C(=O)NCc5ccccc5C)C4)sc3n2)cc1 (configuration not stated)	10µM	-	-	.	.	13µM
COc1ccccc1OCCCN1C(=O)C(=O)c2cccc(C)c21	1.46µM	?	-	-	-	4.61µM
Cn1ccnc1SCC(=O)Nc1cccc2ccccc12	-	-	-	-	-	-
CC(C)(C)C(=O)Nc1ccc2nc(SCC(=O)N3CCCC3)sc2c1	21µM	.	.	.	.	-
SMILES	TDP1 cell noCPT	KB-3-1 cytotox	KB-V1 cytotox	HT1080 IDH1KD tx	HT1080NT lethal	TDP1 cell CPT
CCOc1ccc2nc(NC(=O)COc3ccc(N(C)S(=O)(=O)c4ccc(C)cc4)cc3)sc2c1	?	-	-	-	-	-
Cc1ccccc1OCC(=O)Nc1c(C)ccc2nsnc12	?	-	-	.	.	?
CC(=O)OC1(C(C)=O)CCC2C3CC4OC45CC(O)CCC5(C)C3CCC21C (configuration not stated)	-	-	-	-	?	-
CC(=O)Oc1cc(C)cc2oc(=O)cc(-c3ccccc3)c12	?	-	-	?	-	-
O=C(NCCCc1nc2ccccc2n1Cc1ccccc1F)c1ccco1	?	-	-	.	.	?
COc1cc([N+](=O)[O-])cc(/C=N/NC(=O)c2cc(C)nc3ccccc23)c1O	?	?	-	13µM	?	?
O=C(NCc1ccc(F)cc1)C1CCN(c2ncnc3c2nc2n3CCCCC2)CC1	?	?	-	.	.	-
O=C1Nc2ccccc2-n2nnnc2C1N1CCc2ccccc2C1 (configuration not stated)	-	-	-	-	-	-
Cc1ccc(C(CC(=O)Nc2ccc(C)cc2C)N2Cc3ccccc3C2=O)cc1 (configuration not stated)	18µM	?	-	.	.	16µM
COC(=O)c1ccccc1NC(=O)CSc1nc(-c2ccco2)cc(C(F)(F)F)n1	4.61µM	?	?	3.55µM	?	4.11µM
Cc1ccc(NC(=O)COc2ccc(N(C)S(=O)(=O)c3ccc(F)cc3)cc2)cc1	16.4µM	-	-	-	-	?
O=C(CSc1nc(-c2ccccc2)c(-c2ccccc2)[nH]1)NCCN1C(=O)CSC1=O	15µM	3.7µM	?	6.5µM	4.6µM	13µM
Cc1ccc(C)c(N=Cc2cc3c(cc2[N+](=O)[O-])OCO3)c1	?	-	-	-	-	?
N#Cc1cc2cc(Cl)ccc2[nH]c1=O	-	4.6µM	-	-	-	-
Cn1c(=O)c2c(-c3ccccc3)n(-c3cc([N+](=O)[O-])ccc3N)cc2n(C)c1=O	?	-	?	-	-	?
O=S1(=O)CC(N2CCN(CC3CC3)CC2)CN1Cc1ccccc1 (configuration not stated)	-	-	-	-	-	?
COc1ccc(CCNC(=O)c2cc(-c3ccccc3O)n[nH]2)cc1OC	-	-	-	-	-	-
COc1cc(C(=O)OCc2cc(=O)n3nc(C4CCCCC4)sc3n2)cc(OC)c1OC	10.3µM	-	-	.	.	11.6µM
O=C(N=C1SC2CS(=O)(=O)CC2N1Cc1ccccc1)C1CCCCC1 (configuration not stated)	-	-	-	-	-	-
CCc1nc2nc(C)c(NS(=O)(=O)c3ccc(C)cc3)c(=O)n2[nH]1	-	-	-	.	.	-
CC(=O)c1c(N)[nH]c(-c2ccccc2)nc1=S	6.5µM	-	-	-	-	6.5µM
COc1ccc(C2=NN(C)C(=NCc3ccccc3)SC2)cc1	?	?	23.1µM	-	-	-
O=C(NC(=S)Nc1ccc2oc(-c3cccnc3)nc2c1)c1cccc(Cl)c1	?	-	-	-	-	16.4µM
Cc1ccc(C(=O)Nc2nnc(-c3ccco3)o2)cc1	23.1µM	?	-	-	-	23.1µM

Screening data deposited in PubChem by National Center for Advancing Translational Sciences (NCATS).
